Among the data in PubChem BioAssay (Tox21) are Potency values, retold here.

Test [1] in a line: qHTS assay to identify small molecule antagonists of the retinoid acid receptor (RAR) signaling pathway - cell viability counter screen (AID 1159551). Note: nearly all actives have a fitted effect of over 35% in size. Note: potency is the fitted concentration of half-maximal effect. In short, it runs like this: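 Luminescent ATP quantitation (CellTiter-Glo) gave cell viability in C3RL4 cells exposed to test chemicals for 6 h at 37 C alongside 1 uM final retinol.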
(In general: qHTS replaces the single test concentration by a dilution series.)

Test [2] is described as follows: qHTS assay to identify small molecule antagonists of the retinoic acid receptor (RAR) signaling pathway (AID 1159552; note: nearly all actives have a fitted effect of over 50% in size; note: potency is the fitted concentration of half-maximal effect). In short, it runs like this:
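Antagonism of retinol-induced RARE reporter activity was measured in C3RL4 cells. Exposure to compounds and 1 uM final retinol lasted 6 hr at 37 C, with luminescence as endpoint.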

Test [3] concerns the target Luciferin 4-monooxygenase (Photinus pyralis) (UniProt P08659). Briefly: qHTS assay to identify small molecule inhibitors of firefly luciferase (AID 1224835). Note: nearly all actives have a fitted effect of over 25% in size. Note: potency is the fitted concentration of half-maximal effect. In short, it runs like this:
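Quantitative HTS format; KM concentrations of both substrates. Purified P. pyralis FLuc activity quantified from luminescence images.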

A short description of test [4]: qHTS assay to identify small molecule agonists of the constitutive androstane receptor (CAR) signaling pathway - cell viability counter screen (AID 1224836). Note: nearly all actives have a fitted effect of over 45% in size. Note: potency is the fitted concentration of half-maximal effect. In short, it runs like this: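 Double-stable HepG2 hepatoma cells (hCAR plus CYP2B6-2.2kb) are treated for 23 h at 37 C with test compounds in 15-point concentration series. PK11195 at 0.75 uM final is co-added. Cell viability is quantified by CellTiter-Fluor.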

Test [5] in a line: qHTS assay to identify small molecule antagonists of the constitutive androstane receptor (CAR) signaling pathway - cell viability counter screen (AID 1224837). Note: nearly all actives have a fitted effect of over 45% in size. Note: potency is the fitted concentration of half-maximal effect. The essentials: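 HepG2-CYP2B6-hCAR cells, 2500/well, 4 hr pre-incubation; compound titration, 15 conc.; CITCO 50 nM final; 23 hr, 37 C/5% CO2; CellTiter-Fluor, fluorescence intensity.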
Test [6] addresses Nuclear receptor subfamily 1 group I member 3 (Homo sapiens) (UniProt Q14994). Put plainly: qHTS assay to identify small molecule agonists of the constitutive androstane receptor (CAR) signaling pathway (AID 1224839). Note: nearly all actives have a fitted effect of over 15% in size. Note: potency is the fitted concentration of half-maximal effect. In short, it runs like this: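 Readout: firefly luciferase luminescence via ONE-Glo. System: HepG2 double-stable for hCAR and CYP2B6-2.2kb. Conditions: 15-point compound titration, PK11195 at 0.75 uM final, 24 h incubation.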

A short description of test [7]: qHTS assay to identify small molecule antagonists of the estrogen related receptor signaling pathway with the pleiotropic PPARgamma coactivator (PGC) from Tox21 10K library - cell viability counter screen (AID 1224840; active = well fitted cell-killing curve with a large enough effect in the repeat runs, not every such curve was filed as active; note: nearly all actives have a fitted effect of over 40% in size; note: potency is the fitted concentration of half-maximal effect). The essentials: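 PGC/ERR cells, 2,000/well; 6 h pre-incubation 37 C/5% CO2; cpd in DMSO via pin tool; 17.5 h 37 C; CellTiter-Fluor, 30 min; fluorescence.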

Test [8] is described as follows: qHTS assay to identify small molecule antagonists of the estrogen related receptor signaling pathway with the pleiotropic PPARgamma coactivator (PGC) from Tox21 10K library (AID 1224841; call rule not given here; note: actives are mostly falling curves and most rising ones were filed inactive; nearly all actives have a fitted effect of over 50% in size; note: potency is the fitted concentration of half-maximal effect). The essentials: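 PGC/ERR cell line, 2,000 cells/well; 6 h pre-incubation 37 C/5% CO2; compounds (DMSO) pinned in; 18 h, 37 C; One-Glo, 30 min RT; luminescence.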
A short description of test [9]: qHTS assay to identify small molecule agonists of the estrogen related receptor signaling pathway with the pleiotropic PPARgamma coactivator (PGC) from Tox21 10K library (AID 1224842). Note: nearly all actives have a fitted effect of over 15% in size. In short, it runs like this: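 PGC/ERR reporter cells (NTP line) were seeded 2,000 per well, rested 6 h at 37 C/5% CO2, then pin-dosed with compounds in DMSO for 18 h at 37 C; luciferase read by One-Glo luminescence after 30 min at room temperature.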

The target in test [10] is Thyrotropin receptor (Homo sapiens) (UniProt P16473). Briefly: qHTS assay to identify small molecule agonists of the thyroid stimulating hormone receptor (TSHR) signaling pathway (AID 1224843; calls by dose curve; note: nearly all actives have a fitted effect of over 45% in size). In short, it runs like this: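 Cell line HEK293 with TSHR; density 800/well. Exposure 30 min RT. Readout HTRF cAMP (cAMP-d2/anti-cAMP-cryptate), 1 h RT before reading.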
Thyrotropin receptor (Homo sapiens), sequence (P16473 whole entry, looked up): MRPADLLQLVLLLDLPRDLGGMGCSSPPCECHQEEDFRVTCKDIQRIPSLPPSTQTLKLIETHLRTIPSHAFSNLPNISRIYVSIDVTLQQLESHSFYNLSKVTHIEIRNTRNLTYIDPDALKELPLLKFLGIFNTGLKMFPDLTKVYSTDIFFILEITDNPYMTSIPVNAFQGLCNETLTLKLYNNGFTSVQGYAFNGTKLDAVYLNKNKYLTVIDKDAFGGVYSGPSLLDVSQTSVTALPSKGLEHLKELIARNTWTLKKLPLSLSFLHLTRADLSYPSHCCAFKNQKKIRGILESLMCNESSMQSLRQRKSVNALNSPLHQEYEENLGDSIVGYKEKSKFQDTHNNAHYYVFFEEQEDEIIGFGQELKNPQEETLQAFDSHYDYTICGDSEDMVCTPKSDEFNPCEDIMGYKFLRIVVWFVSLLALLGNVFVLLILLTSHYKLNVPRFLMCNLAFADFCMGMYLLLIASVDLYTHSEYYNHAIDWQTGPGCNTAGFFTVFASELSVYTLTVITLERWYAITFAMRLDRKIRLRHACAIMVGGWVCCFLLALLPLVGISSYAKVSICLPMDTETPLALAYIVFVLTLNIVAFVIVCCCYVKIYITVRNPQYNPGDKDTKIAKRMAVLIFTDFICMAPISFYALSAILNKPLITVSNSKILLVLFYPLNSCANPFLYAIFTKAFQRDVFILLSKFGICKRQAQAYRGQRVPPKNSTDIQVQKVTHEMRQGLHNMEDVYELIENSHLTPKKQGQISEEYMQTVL
The nature of test [11]: qHTS assay to identify small molecule agonists of the hypoxia (HIF-1) signaling pathway - cell viability counter screen (AID 1224844; calls by dose curve; note: nearly all actives have a fitted effect of over 50% in size; note: potency is the fitted concentration of half-maximal effect). The essentials: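 ME-180 HRE-bla cells, 2,000/well, 0.5% dialyzed FBS; 5 hr settle, 17 hr compound at 37C/5% CO2; CCF4-AM reporter read first, then CellTiter-Glo luminescence after 30 min RT.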
A short description of test [12]: qHTS assay to identify small molecule antagonists of the estrogen related receptor (ERR) signaling pathway from Tox21 library - cell viability counter screen (AID 1224834). Note: nearly all actives have a fitted effect of over 30% in size. Note: potency is the fitted concentration of half-maximal effect. The essentials:
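Fluorescence from CellTiter-Fluor gives the viability read-out, taken 30 min after reagent addition. Before that, ERR cells seeded 6 h earlier were incubated with compounds for 17.5 h at 37 C.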

Test [13] deals with Nuclear receptor subfamily 1 group I member 3 (Homo sapiens) (UniProt Q14994). Briefly: qHTS assay to identify small molecule antagonists of the constitutive androstane receptor (CAR) signaling pathway (AID 1224838).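 Note: HepG2 cells stably expressing hCAR with CYP2B6 luciferase reporter stimulated by CITCO; nearly all actives have a fitted effect of over 40% in size.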 Note: potency is the fitted concentration of half-maximal effect. The essentials:
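HepG2-CYP2B6-hCAR cells; 4 h pre-incubation; cpd (15 conc) + CITCO 50 nM final; 24 h, 37 C/5% CO2; ONE-Glo, luminescence.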

A short description of test [14]: qHTS assay to identify small molecule agonists of the retinoic acid receptor (RAR) signaling pathway (AID 1159553). In short, it runs like this: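 Luminescence from a RARE-driven luciferase reporter in C3RL4 cells served as the read-out, measured after 30 min with detection reagent at room temperature. Compounds in DMSO were applied for 6 hr at 37 C following overnight seeding.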

Results filed as inconclusive are left out. A number with no mark means an inactive call. The source made the active and inactive calls. Unless noted, calls come from the whole dose curve; as a rule, active = well fitted curve in the direction sought with a large enough effect in the repeat runs; inconclusive = weak or mixed curves; inactive = no such curve, though single readings can be large; an effect the other way counts as inactive or inconclusive.

Nuclear receptor subfamily 1 group I member 3 (Homo sapiens), sequence (Q14994 whole entry, looked up): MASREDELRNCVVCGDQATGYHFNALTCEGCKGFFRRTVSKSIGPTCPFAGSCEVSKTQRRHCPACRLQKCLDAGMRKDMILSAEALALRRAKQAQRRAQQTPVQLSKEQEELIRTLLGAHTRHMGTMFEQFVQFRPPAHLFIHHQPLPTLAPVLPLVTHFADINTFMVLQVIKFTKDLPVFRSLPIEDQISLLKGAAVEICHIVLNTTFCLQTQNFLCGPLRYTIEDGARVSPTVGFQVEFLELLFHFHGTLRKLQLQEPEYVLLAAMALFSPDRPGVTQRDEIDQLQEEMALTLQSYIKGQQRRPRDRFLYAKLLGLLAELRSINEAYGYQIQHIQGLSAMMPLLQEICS
Luciferin 4-monooxygenase (Photinus pyralis), sequence (P08659 whole entry, looked up): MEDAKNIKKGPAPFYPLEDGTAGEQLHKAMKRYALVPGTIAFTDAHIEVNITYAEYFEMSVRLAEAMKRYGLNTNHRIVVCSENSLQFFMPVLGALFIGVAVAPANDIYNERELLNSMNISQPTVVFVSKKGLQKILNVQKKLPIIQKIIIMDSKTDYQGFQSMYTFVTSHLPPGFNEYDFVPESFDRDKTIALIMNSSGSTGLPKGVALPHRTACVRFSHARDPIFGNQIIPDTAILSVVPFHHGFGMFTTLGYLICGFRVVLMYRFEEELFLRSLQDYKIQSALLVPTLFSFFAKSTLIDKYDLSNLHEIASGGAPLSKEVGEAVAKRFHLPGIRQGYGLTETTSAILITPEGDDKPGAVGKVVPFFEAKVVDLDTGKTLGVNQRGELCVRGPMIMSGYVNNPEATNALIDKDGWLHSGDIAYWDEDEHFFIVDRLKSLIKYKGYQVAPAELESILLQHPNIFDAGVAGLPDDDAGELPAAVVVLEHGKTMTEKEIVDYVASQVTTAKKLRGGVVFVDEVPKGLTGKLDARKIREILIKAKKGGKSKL

For `Cc1cccc(N(C)C(=S)Oc2ccc3c(c2)C2CCC3C2)c1` (stereo unspecified), the Potency result in test [1], in test [2], in test [3], in test [4], in [5] and in [7] was “inactive” throughout. The Potency entry in test [8], in test [9], in [10] and in test [11] was “inactive” each time. In test [6], the Potency is 21.1 µM (active).
As to `C=C(C)C(=O)OCC(O)COc1ccc(C(C)(C)c2ccc(OCC(O)COC(=O)C(=C)C)cc2)cc1` (stereo unspecified), the Potency entry in test [1], in [2], in test [3], in [6], in test [9] and in test [10] was “inactive” each time. Also, the results for the Potency in test [12], in test [5] and in test [7] were 48.6 µM (active), 61.1 µM (active) and 30.6 µM (active), respectively.
For `COc1ccc(CN2CCN(C(c3ccc(F)cc3)c3ccc(F)cc3)CC2)c(OC)c1OC`, the Potency result in test [1], in [3], in test [6] and in [9] was “inactive” each time. In addition, the Potency is 26.6 µM (active) in [2], 13.3 µM (active) in test [12], 26.6 µM (active) in test [7] and 11.9 µM (active) in test [8].
Turning to `CCc1cc(Cc2cc(CC)c(N)c(CC)c2)cc(CC)c1N`, the Potency result in test [1], in test [2], in [3], in test [4], in test [5] and in test [9] was “inactive” in each case. For the same compound, the Potency result in [11] was “inactive”. In addition, the Potency in test [6] is 4.86 µM (active); in test [8], 21.7 µM (active).
On to `CCCCCCCC/C=C/CCCCCCCC1=NCCN1CCO`, for which the Potency in test [1] is 68.6 µM (active); in test [2], 61.1 µM (active); in test [12] it was 54.5 µM (active); in [5], 68.6 µM (active); in [11] it was 54.9 µM (active). Further, the Potency result in [3], in test [6] and in test [9] was “inactive” in each case.
Take `Cc1cc(O)c2ccccc2c1O`: the Potency was 13.3 µM (active) in [1], 16.8 µM (active) in [2], 16.8 µM (active) in [13] and 13.4 µM (active) in [11]. The Potency result in [3], in [4], in [6], in test [7], in test [9] and in [10] was “inactive” throughout.
Take `CCCCCCCCNC(C)C(O)c1ccc(SC(C)C)cc1` (stereo unspecified): the Potency in test [1] was 26.6 µM (active); in test [2], 13.3 µM (active); in test [4], 29.8 µM (active); in test [5], 29.8 µM (active); in test [7] it was 29.8 µM (active); in test [11], 19 µM (active). Besides, the Potency result in [3] and in [9] was “inactive” throughout.
Take `CC(C)(C)C(=O)OCOC(=O)[C@@H]1N2C(=O)[C@@H](NC(=O)[C@H](N)c3ccccc3)[C@H]2SC1(C)C`: the Potency entry in [1], in test [14], in test [12], in [3], in test [4] and in test [5] was “inactive” each time. Moreover, the Potency result in [13], in [6], in test [7], in [9], in test [10] and in test [11] was “inactive” each time.
For `O=C1CCCc2c1cc1ccc3cccc4ccc2c1c34`, the Potency result in test [1], in test [2], in test [4], in test [13], in test [7] and in test [10] was “inactive” each time. Besides, the Potency in test [3] was 11.4 µM (active); in test [11] it was 44.2 µM (active).
As to `CCCCCCCCn1sc(Cl)c(Cl)c1=O`, the Potency is 13.7 µM (active) in test [1]; 27.3 µM (active) in test [2]; 3.56 µM (active) in test [3]; 30.6 µM (active) in test [4]; 30.6 µM (active) in [5]; 6.16 µM (active) in test [11]. For the same compound, the Potency entry in test [6] and in test [10] was “inactive” in each case.
